Activation data for 90 molecules are collected here from PubChem BioAssay AID1508602 (The Scripps Research Institute Molecular Screening Center, 2020).

Structures are written as SMILES. Among all 650,000 compounds or so, about 6,800 (1%) were called active. The entries come from a sample that favours actives as a whole. A number with no mark means an inactive call. Rule as the data show it: active = activation above about 4.9%; inactive = the rest.

For the assay, the target named is G-protein coupled receptor 151 (Homo sapiens) (UniProt Q8TDV0). Briefly: activates the human receptor GPR151, primary screen, cell-based, PathHunter beta-arrestin, luminescence (AID 1508602).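 Also: 0% = median of compound wells and 100% = cells with positive control.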 The note with it: PathHunter beta-arrestin GPR151 cells, at 11.2 µM, active compounds read high.
G-protein coupled receptor 151 (Homo sapiens), sequence (Q8TDV0 whole entry, looked up): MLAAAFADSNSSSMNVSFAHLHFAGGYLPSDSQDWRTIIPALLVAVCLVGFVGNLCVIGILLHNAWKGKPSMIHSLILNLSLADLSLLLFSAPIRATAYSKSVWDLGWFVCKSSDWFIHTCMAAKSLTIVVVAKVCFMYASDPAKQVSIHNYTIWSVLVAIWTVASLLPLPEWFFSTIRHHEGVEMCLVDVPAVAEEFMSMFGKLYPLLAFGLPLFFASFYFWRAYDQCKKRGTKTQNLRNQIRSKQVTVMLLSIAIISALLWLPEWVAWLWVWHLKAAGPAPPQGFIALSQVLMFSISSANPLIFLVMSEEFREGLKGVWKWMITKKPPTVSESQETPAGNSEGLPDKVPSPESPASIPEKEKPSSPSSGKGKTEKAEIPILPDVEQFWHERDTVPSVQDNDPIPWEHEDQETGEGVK
Take `Cc1ccc(NC(=O)Cn2c(C)c(C=O)c3ccccc32)cc1C`: the activation was 1.3%. For the molecule `CCOC(=O)Cn1c(CNC(=O)c2ccco2)nc2ccccc21`, the activation is -1.37%.

With `COc1ccc(NC(=O)c2sc3ncnc(N4CCCCC4)c3c2C)cc1OC`, the activation is 0.695%.

Turning to `Cc1ccc(-c2nnc(N3CCOCC3)c3ccccc23)cc1S(=O)(=O)N1CCCCC1`, the activation is -0.605%. The result for `OCCCNC(=S)Nc1ccccc1F` reads 0.421%. Regarding `NC(=O)c1c(NC(=O)c2ccc(Oc3ccccc3)cc2)sc2c1CCCCC2`, the activation is -0.921%.

As for `COc1ccc(OC)c(-c2cc(Cl)c3c(c2)CC(CNC(=O)CSC)O3)c1` (stereo not given), the activation was 0.143%. As to `COc1ccc(-n2c(=S)[nH]c3cc(C(=O)Nc4cccc(Cl)c4)ccc3c2=O)c(OC)c1`, the activation is 1.31%. The result for `CCOc1cccc(CN2CCOc3ccc(CN4CCNC(=O)C4CC)cc3C2)c1` (stereo not given) reads -1.24%. In the case of `CC(C)(C)c1ccc(C2/C(=C(/O)c3ccccc3)C(=O)C(=O)N2c2ccc(OCC(=O)O)cc2)cc1` (stereo not given) it was -0.849%; in that of `Cn1c(SCCN2CCCCC2)nnc1C1CCN(C/C=C/c2ccco2)CC1`, 1.24%; in that of `COCCNC(=O)CSc1nccn1Cc1ccco1`, 4.92% (active). Take `COc1ccc(CNC2CCN(c3cccc(NC(=O)c4cccnc4)c3)CC2)cc1`: the activation was -0.19%.

`COC(=O)c1sccc1N/N=C/c1ccccn1`: the activation was -4.95%. Consider `Cc1ccc(C)c(NC(=O)CN(C)S(=O)(=O)c2ccc3nc(-c4ccccc4)[nH]c3c2)c1`, for which the activation is -2.02%.

With `COc1cccc(-c2nc3nc(C)c(CCC(=O)NC4CCCC4)c(C)n3n2)c1`, the activation was 0.324%. In the case of `COCCNC(=S)N1CCN(c2ncccn2)CC1` it was -1.93%; in that of `Cc1ccccc1Nc1nnc(SCC(=O)N(C)C)s1`, -2.99%. `O=C(CN1CCOCC1)Nc1c(Cl)cc(Cl)cc1Cl`: the activation was 8.12% (active). Consider `CCOC(=O)c1cccc(NC(=O)/C=C/c2ccccc2)c1`, for which the activation was 5.45% (active). As to `CNC(=O)c1c(NC(=O)c2ccccc2F)sc2c1CCC(C(C)(C)C)C2` (stereo not given), the activation is 2.94%. In the case of `Cc1ccc(-c2noc(CNC(=O)c3cccc4ccccc34)n2)cc1`, the activation is 1.49%. In the case of `O=C(Cc1cccs1)NCCS(=O)(=O)N1CCN(CCc2ccccc2)CC1`, the activation is 0.729%. In the case of `CCOC(=O)N1CCN(Cc2nc3c(c(=O)n(C)c(=O)n3C)n2CC(C)C)CC1` it was -1.33%; in that of `CCOc1ccc(NC(=O)COc2ccc(C)cc2C)cc1`, 0.102%; in that of `COc1ccc(COC(=O)NNC(=O)c2cccc(Cl)c2)cc1`, 6.17% (active). For `COc1ccc(OC)c(CNC(=O)c2cc3c(C)nc4ccccc4c3o2)c1`, the activation was 0.296%.

For the molecule `CC(=O)c1c(C)[nH]c(C(=O)Nc2cc(S(=O)(=O)N(C)C)ccc2C)c1C`, the activation was 0.871%.

With `COCCn1c(C)cc(C(=O)CSc2nnc3scc(-c4ccc(C)cc4)n23)c1C`, the activation was 1.12%. Turning to `Cc1ccc(N2C(=O)CC(N3CCC(Cc4ccccc4)CC3)C2=O)cc1Cl` (stereo not given), the activation is -0.328%. For `Cc1nnc(SCC(=O)Nc2cccc(Cl)c2)[nH]c1=O`, the activation is 0.326%. Regarding `COc1ccc(CNC(=O)NCc2ccsc2)cc1`, the activation was -0.956%.

For `Cn1ncc2c(NNC(=O)c3ccc(C(C)(C)C)cc3)ncnc21`, the activation is 1.02%.

As to `COCCCNC(=O)c1nnc(-c2ccccc2)o1`, the activation is -0.472%. `COc1ccc(/C=C(\C#N)C(=O)Nc2cccc(S(=O)(=O)N3CCCCC3)c2)cc1`: the activation was 6.12% (active). Consider `Cc1nc(CNCc2ccc(OCC(O)CN(C)Cc3ccccc3)cc2)n[nH]1` (stereo not given), for which the activation was 0.224%.

As to `CC(C)(C)c1ccc(S(=O)(=O)ON2C(=O)c3ccccc3C2=O)cc1`, the activation was 3.8%. For the molecule `CC12c3ccccc3C(c3ccccc31)C1C(=O)N(c3ccc(C(=O)O)cc3)C(=O)C12` (stereo not given), the activation is -0.384%. On to `COc1cc(NC(=O)CSc2ncccc2-c2nc3ccccc3[nH]2)cc(OC)c1`, for which the activation is -2.5%. `CCC(C(=O)N1CCCCC1)n1c(C)c2cnn(-c3ccccc3)c(=O)c2c1C` (stereo not given): the activation is 5.32% (active). As for `COc1ccccc1NC(=O)c1c(NCc2cccs2)sc2c1CCCC2`, the activation is 1.25%.

In the case of `COc1ccc2nc(/C(C#N)=C\c3c[nH]c4ccccc34)[nH]c2c1`, the activation is -0.394%.

Take `C#CCOc1ccc(Br)cc1/C=C1\NC(=S)N(C)C1=O`: the activation is 5.86% (active).

On to `O=C(O)CC(NS(=O)(=O)Cc1ccccc1)c1ccc(F)cc1` (stereo not given), for which the activation is 1.1%. As for `Cc1ccc(Cn2c(C)c3cnn(CC(=O)N4CCCC4)c(=O)c3c2C)cc1`, the activation was -0.279%. Consider `CC(C)CNc1nc2c(c(=O)[nH]c(=O)n2C)n1CC(C)O` (stereo not given), for which the activation was 5.96% (active). With `CCOC(=O)CCC(=O)OC(C(=O)c1ccccc1)c1ccccc1` (stereo not given), the activation was 0.912%. With `Fc1ccc(C2Oc3ccc(Cl)cc3C3CC(c4cccs4)=NN32)cc1` (stereo not given), the activation is 0.238%. Regarding `COc1ccc(-c2cn3c(NC(=O)c4ccccc4)cnc3cn2)cc1`, the activation was -2.03%.

As for `CCc1nc2ccccc2c2nn(CC(=O)NCCc3ccc(OC)c(OC)c3)c(=O)n12`, the activation was 0.488%. On to `COc1cc(CN(C(=O)c2cncs2)C2CCCC2)cc(OC)c1OCC1CCCO1` (stereo not given), for which the activation was -1.02%.

Regarding `CCn1c(COc2ccccc2)nnc1Sc1ccc([N+](=O)[O-])cc1C=O`, the activation is 8.41% (active). Take `CC(C)N(C(=O)CN(C)S(=O)(=O)c1cc(Cl)ccc1Cl)C(C)C`: the activation was -0.725%.

On to `O=C1Cc2cc(S(=O)(=O)Nc3cccc(Cl)c3)cc3c2N1CCC3`, for which the activation is 5.26% (active). As for `COc1ccc(Cn2cc[nH]c(=O)c2=O)cc1`, the activation was -0.548%.

As for `COc1ccc(-c2noc(-c3ccccc3Cl)n2)cc1`, the activation is 6.08% (active). The result for `COC(=O)Cc1ccc(NC(=S)N2CCC(C(N)=O)CC2)cc1` reads -0.283%. Turning to `CCc1ccc2[nH]c3nc(SCC#N)nnc3c2c1`, the activation is -0.711%. Take `O=C(Nc1ccc2oc(-c3ccccc3F)nc2c1)c1cc(I)ccc1Cl`: the activation was -1.58%. In the case of `Cc1nc2cc(C(=O)NCc3ccc4c(c3)OCO4)ccc2n1-c1ccc(OCc2ccccc2)cc1` it was 9.26% (active); in that of `C=CCN(c1ccc(C(=O)Nc2cc(C)cc(C)c2)cc1)S(C)(=O)=O`, -0.236%. In the case of `CC1=C(C(=O)Nc2nc3ccc(Br)cc3s2)C(c2ccccc2C)C2=C(CC(C)(C)CC2=O)N1` (stereo not given) it was 1.38%; in that of `CCCCOc1ccc(OC(=O)c2ccc(-c3ccc(CC)cn3)cc2)cc1`, 0.589%; in that of `O=C1CCC(=O)NCC(=O)NCCOCCNC(=O)CN1`, -0.231%. Take `Cc1ccc(C)c(NC(=O)CN2CCOCC2)c1`: the activation was -1.34%. Take `O=C(NCC1OCCCN1S(=O)(=O)c1ccccc1)C(=O)NC1CC1` (stereo not given): the activation was 0.198%.

Turning to `COc1ccc(/C(=N/C(N)=S)Nc2ccccc2)cc1`, the activation was -0.629%.

As to `CC1CCCN(C(=O)NCc2noc3ccccc23)C1` (stereo not given), the activation is -1.14%.

Consider `Cc1cccnc1CN1CCN(C(=O)Cn2nnnc2CN(C)C(C)C)CC1`, for which the activation is -1.06%. As to `CCOc1ccc(OCCOCCN2CC(C)OC(C)C2)cc1` (stereo not given), the activation was -1.18%. In the case of `O=C(CCc1nc2ccccc2[nH]1)N1CCC2(CC1)OCc1cc(Cl)ccc1O2`, the activation was -0.0529%. For the molecule `CC(O)CNc1ncnc2c1c(-c1ccccc1)cn2-c1ccc(Cl)cc1` (stereo not given), the activation was -0.64%. Regarding `Cc1ccc(C(C)C)c(OCCCn2ccnc2)c1`, the activation is 4.92% (active). As for `O=C(Nc1ccc2c(c1)OCO2)C(c1ccccc1)N(Cc1ccccc1)Cc1ccccc1` (stereo not given), the activation was -0.714%.

`Cc1cccc(-n2nc3c(c2NC(=O)CCC2CCCCC2)CS(=O)(=O)C3)c1C`: the activation was 5.19% (active).

As for `COc1ccc(CON2C(=O)c3ccccc3C2=O)cc1Cl`, the activation was -1.06%. In the case of `C#CCN1C(=O)C(O)(CC(=O)c2ccc(Br)cc2)c2ccccc21` (stereo not given) it was 4.05%; in that of `CCn1c(NCCO)nc2ccccc21`, 1.96%; in that of `COCCNc1nc2nonc2nc1N1CCC(N2C[C@@H](C)O[C@@H](C)C2)CC1`, -0.822%.

Regarding `Cc1ccc(NC(=O)CSc2nnc(-c3ccc(N)cc3)n2C)cc1Cl`, the activation is 5.78% (active).

For `CN1C(=O)c2ccc(NC(=O)CCn3c(=O)oc4ccccc43)cc2C1=O`, the activation is -1.74%. `O=C1CCC(CCNCCOc2ccccc2)N1CCc1ccccc1` (stereo not given): the activation was 8.35% (active). In the case of `O=C(Cc1ccccc1)NCc1nnc2n1CCN(Cc1ccc(F)cc1)CC2`, the activation is -0.584%.

For the molecule `CCN(CC)c1nc(Nc2ccccc2)nc(Nc2ccc(NC(C)=O)cc2)n1`, the activation is -0.926%. In the case of `Cc1cc(CN(C)Cc2ccc(OCC(O)CN(C)Cc3ccccc3)cc2)n[nH]1` (stereo not given) it was 5.48% (active). For the molecule `N#CCCn1c2ccc(Cl)cc2c2cc(Cl)ccc21`, the activation is 2.4%. On to `Cc1ccccc1NC(=O)Nn1cnnc1`, for which the activation is -0.0585%.

For the molecule `Cc1ccc(N(CC(=O)N/N=C/c2ccc(C)c(C)c2C)S(C)(=O)=O)cc1`, the activation was 0.882%.

`COc1ccc(COC(=O)C2=C(C)NC3=C(C(=O)CCC3)C2c2cccc([N+](=O)[O-])c2)cc1` (stereo not given): the activation was -0.575%. In the case of `CCCCc1ccc(NC(=O)CN2C(=O)C(C)SC(C)C2=O)cc1` (stereo not given) it was 6.11% (active).
